Experimental data: the supplement of paper PMC6089552
Out of some 3,200 compounds screened, about 300 (9.4%) showed activity. Many of the other results were omitted from the sample, so actives are more common in it than they were.

System: A673/TR/shEF
Experiment: cell viability (LOESS-normalised, relative to median of negative controls) (log2 ratio); higher = more viable cells (less compound effect), active = hit call of the paper (over 3 MAD below the median)
Conditions: treatment time: 72 h
Summary of the method: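 A673/TR/shEF Ewing sarcoma cells (1,500 per well, 384-well plates) were grown with or without doxycycline to induce EWS-FLI1 shRNA knockdown, starting 24 h before compounds. Library compounds at two or more concentrations, with DMSO controls, were added for three days. Cell viability was read by CellTiter-Glo luminescence on an Envision reader, then LOESS-corrected per plate, divided by the median of negative controls and log2-transformed. Hits were wells at least three median absolute deviations from the median of all screened wells.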

[1] = 0.25 µM, library screen: screen2, EWS-FLI1 expression: high (no doxycycline)
[2] = 0.25 µM, library screen: screen2, EWS-FLI1 expression: low (doxycycline-induced shRNA knockdown)
[3] = 2.5 µM, library screen: screen2, EWS-FLI1 expression: high (no doxycycline)
[4] = 2.5 µM, library screen: screen2, EWS-FLI1 expression: low (doxycycline-induced shRNA knockdown)
[5] = 0.25 µM, library screen: screen1, EWS-FLI1 expression: high (no doxycycline)
[6] = 0.25 µM, library screen: screen1, EWS-FLI1 expression: low (doxycycline-induced shRNA knockdown)
[7] = 2.5 µM, library screen: screen1, EWS-FLI1 expression: high (no doxycycline)
[8] = 2.5 µM, library screen: screen1, EWS-FLI1 expression: low (doxycycline-induced shRNA knockdown)

Measured: cell viability (log2)

CN[C@@H]1C[C@@H](c2ccc(Cl)c(Cl)c2)c2ccccc21
inactive: [1] 0.0875 | [2] 0.13 | [3] 0.173 | [4] 0.199

CN[C@@H](Cc1c[nH]c2ccccc12)C(=O)O
inactive: [5] 0.064 | [6] 0.0774 | [7] 0.156 | [8] 0.0411

CC1C2Cc3ccc(O)cc3C1(C)CCN2CC1CC1 (configuration not stated)
inactive: [1] 0.105 | [2] 0.104 | [3] 0.153 | [4] 0.0285

COC[C@]12CN(C=O)[C@H]3C4[C@H](OC)[C@H]1C3([C@@H](OC)C[C@H]2O)[C@@H]1C[C@@]2(O)[C@H](OC(=O)c3ccccc3)[C@@H]1[C@]4(OC(C)=O)[C@@H](O)[C@@H]2OC
inactive: [5] 0.0391 | [6] 0.0831 | [7] 0.0466 | [8] 0.114

CC(=O)Oc1ccc(C=Cc2cc(OC(C)=O)cc(OC(C)=O)c2)cc1
inactive: [5] 0.101 | [6] 0.0764 | [7] 0.00309 | [8] 0.228

CN1C2CCC1CC(OC(=O)c1cc(Cl)cc(Cl)c1)C2 (configuration not stated)
inactive: [1] 0.173 | [2] 0.0634 | [3] 0.093 | [4] -0.00531

CC(Cc1ccc(OCC(=O)O)cc1)NCC(O)c1cccc(Cl)c1 (configuration not stated)
inactive: [1] 0.122 | [2] 0.143 | [3] 0.229 | [4] 0.136

C[N+]1(C)CCc2cc3c(cc2[C@H]1[C@@H]1OC(=O)c2c1ccc1c2OCO1)OCO3
inactive: [1] 0.123 | [2] 0.0886 | [3] 0.123 | [4] 0.104

C/C=C/c1ccc2c(c1)OCO2
inactive: [5] 0.0443 | [6] -0.0135 | [7] 0.1 | [8] 0.0835

CC(C)[C@H]1CN[C@H](C(=O)O)[C@H]1CC(=O)O
inactive: [1] 0.0705 | [2] 0.0959 | [3] 0.0874 | [4] 0.0543

C[C@]12CC[C@H]3[C@@H](CCC4=CC(=O)CC[C@@]43C)[C@@H]1CC[C@@H]2OC(=O)CCC1CCCC1
inactive: 0.103 µM, library screen: screen3, EWS-FLI1 expression: high (no doxycycline) -0.000785 | 0.103 µM, library screen: screen3, EWS-FLI1 expression: low (doxycycline-induced shRNA knockdown) 0.011 | 0.308 µM, library screen: screen3, EWS-FLI1 expression: high (no doxycycline) 0.0351 | 0.308 µM, library screen: screen3, EWS-FLI1 expression: low (doxycycline-induced shRNA knockdown) 0.0268 | 0.926 µM, library screen: screen3, EWS-FLI1 expression: high (no doxycycline) 0.0442 | 0.926 µM, library screen: screen3, EWS-FLI1 expression: low (doxycycline-induced shRNA knockdown) 0.0219 | 2.8 µM, library screen: screen3, EWS-FLI1 expression: high (no doxycycline) 0.0558 | 2.8 µM, library screen: screen3, EWS-FLI1 expression: low (doxycycline-induced shRNA knockdown) 0.00975 | 8.3 µM, library screen: screen3, EWS-FLI1 expression: high (no doxycycline) 0.0577 | 8.3 µM, library screen: screen3, EWS-FLI1 expression: low (doxycycline-induced shRNA knockdown) 0.0516 | 25 µM, library screen: screen3, EWS-FLI1 expression: high (no doxycycline) 0.0518 | 25 µM, library screen: screen3, EWS-FLI1 expression: low (doxycycline-induced shRNA knockdown) 0.0747
